One may read the AC50 as the concentration at which the activity in the assay is half-maximal.

These results are taken from PubChem BioAssay (EPA / NIEHS).

The structures appear in SMILES notation. Where “and” joins values, the source holds several entries; their conditions need not be identical. Identical values can stand only once. Some compounds were tested as several samples or in several runs, with calls that do not always agree. Calls of active or inactive are those of the source. The calls were made as follows: active = hit-call score of the fitted dose curve at least 0.9, where 1 is the maximum; inactive = score below 0.9.

Read-out in assay [1]: serum amyloid A (SAA), SAA1 (gene 6288)
Description: BSK_CASM3C_SAA: BioMAP Diversity Plus: CASM3C Assay for serum amyloid A (SAA) Biomarker Activity (AID 2283049).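 Also: SAA protein level quantified by ELISA.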 The following applies: primary human coronary artery smooth muscle cells; actives raise or lower the signal.

Assay [2] is described as follows: BSK_CASM3C_SRB: Viability Assessment in the BioMAP Diversity Plus: CASM3C Assay (AID 2283050). As to conditions: primary human coronary artery smooth muscle cells.
Read-out in assay [3]: Thrombomodulin, THBD (gene 7056)
Description: BSK_CASM3C_Thrombomodulin: BioMAP Diversity Plus: CASM3C Assay for Thrombomodulin Biomarker Activity (AID 2283051).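 Also: thrombomodulin protein level measured by ELISA 24 h after dosing.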 The following applies: primary human coronary artery smooth muscle cells; actives raise or lower the signal.

Read-out in assay [4]: Tissue Factor, F3 (gene 2152)
Description: BSK_CASM3C_TissueFactor: BioMAP Diversity Plus: CASM3C Assay for Tissue Factor Biomarker Activity (AID 2283052).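 Also: cell surface tissue factor protein level read by ELISA.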 The following applies: primary human coronary artery smooth muscle cells; actives raise or lower the signal.

Read-out in assay [5]: Interferon-gamma inducible Protein 10 (IP10), CXCL10 (gene 3627)
Description: BSK_hDFCGF_IP10: BioMAP Diversity Plus: hDFCGF Assay for Interferon-gamma inducible Protein 10 (IP10) Biomarker Activity (AID 2283053). The following applies: primary human foreskin fibroblasts; actives raise or lower the signal. Summed up: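 Primary human foreskin fibroblasts exposed to chemicals for 24 h. IP-10 measured by ELISA; changes fitted bidirectionally against DMSO baseline.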

Read-out in assay [6]: Urokinase-type plasminogen activator receptor (uPAR), PLAUR (gene 5329)
Nature of the assay: BSK_CASM3C_uPAR: BioMAP Diversity Plus: CASM3C Assay for Urokinase-type plasminogen activator receptor (uPAR) Biomarker Activity (AID 2283054).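 Also: cell-surface uPAR protein level quantified by ELISA.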 The following applies: primary human coronary artery smooth muscle cells; actives raise or lower the signal.

Read-out in assay [7]: Vascular cell adhesion molecule 1 (VCAM1), VCAM1 (gene 7412)
Nature of the assay: BSK_CASM3C_VCAM1: BioMAP Diversity Plus: CASM3C Assay for Vascular cell adhesion molecule 1 (VCAM1) Biomarker Activity (AID 2283055).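 Also: VCAM-1 protein level quantified by ELISA on the cells.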 As to conditions: primary human coronary artery smooth muscle cells; actives raise or lower the signal.

Read-out in assay [8]: Collagen III, COL3A1 (gene 1281)
Description: BSK_hDFCGF_CollagenIII: BioMAP Diversity Plus: hDFCGF Assay for Collagen III Biomarker Activity (AID 2283056). The following applies: primary human foreskin fibroblasts; actives raise or lower the signal. Summed up:
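Response relative to DMSO, fitted in both directions, reflects ELISA-measured collagen III in human primary skin fibroblasts 24 h after compound addition.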

Read-out in assay [9]: Epidermal growth factor receptor (EGFR), EGFR (gene 1956)
Description: BSK_hDFCGF_EGFR: BioMAP Diversity Plus: hDFCGF Assay for Epidermal growth factor receptor (EGFR) Biomarker Activity (AID 2283057). The following applies: primary human foreskin fibroblasts; actives raise or lower the signal. The gist of the method:
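Primary human foreskin fibroblasts (hDFCGF system), sampled 24 h after dosing; EGFR quantified by ELISA. Bidirectional fit relative to DMSO baseline; SRB total-protein staining in parallel cultures for cytotoxicity.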

Read-out in assay [10]: Interleukin-8 (IL8), CXCL8 (gene 3576)
Nature of the assay: BSK_hDFCGF_IL8: BioMAP Diversity Plus: hDFCGF Assay for Interleukin-8 (IL8) Biomarker Activity (AID 2283058). The following applies: primary human foreskin fibroblasts; actives raise or lower the signal. The gist of the method: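 Fibroblast monolayers (human foreskin, hDFCGF) received test chemical for 24 h before ELISA detection of IL-8; either increases or decreases relative to DMSO count as activity.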

The nature of assay [11]: BSK_hDFCGF_Proliferation: Cell Proliferation Assessment in the BioMAP Diversity Plus: hDFCGF Assay (AID 2283059).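 Also: curves fitted for both rise and fall of signal versus DMSO baseline.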 The following applies: primary human foreskin fibroblasts. The gist of the method:
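This proliferation readout used SRB total-protein staining of human foreskin fibroblasts […], normalized to DMSO with bidirectional curve fitting.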

Read-out in assay [12]: Macrophage colony-stimulating factor (MCSF), CSF1 (gene 1435)
Nature of the assay: BSK_hDFCGF_MCSF: BioMAP Diversity Plus: hDFCGF Assay for Macrophage colony-stimulating factor (MCSF) Biomarker Activity (AID 2283060). As to conditions: primary human foreskin fibroblasts; actives raise or lower the signal. Summed up: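 fibroblasts (human foreskin, primary), 24 h post-dose; M-CSF by ELISA; bidirectional fit, DMSO = baseline.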

Assay [13] can be described thus: BSK_hDFCGF_SRB: Viability Assessment in the BioMAP Diversity Plus: hDFCGF Assay (AID 2283061).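 Also: cells exposed to compound for 24 h before the read.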 As to conditions: primary human foreskin fibroblasts. Summed up: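 SRB-based viability read on primary human skin fibroblasts at 24 h: TCA fixation, 0.1% dye, 560 nm. Gain or loss of signal is fitted against the DMSO negative control.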
Read-out in assay [14]: TIMP metallopeptidase inhibitor 1 (TIMP1), TIMP1 (gene 7076)
Description: BSK_hDFCGF_TIMP1: BioMAP Diversity Plus: hDFCGF Assay for TIMP metallopeptidase inhibitor 1 (TIMP1) Biomarker Activity (AID 2283062). The following applies: primary human foreskin fibroblasts; actives raise or lower the signal. Summed up: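 Bidirectional curve fitting against DMSO baseline yielded this endpoint, based on ELISA detection of TIMP-1 in primary human foreskin fibroblasts exposed to compound for 24 h.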

Read-out in assay [15]: Monokine induced gamma interferon (MIG), CXCL9 (gene 4283)
Description: BSK_hDFCGF_MIG: BioMAP Diversity Plus: hDFCGF Assay for Monokine induced gamma interferon (MIG) Biomarker Activity (AID 2283063). As to conditions: primary human foreskin fibroblasts; actives raise or lower the signal. The gist of the method:
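Endpoint derived by bidirectional fitting relative to DMSO; MIG quantified via ELISA in primary human foreskin fibroblasts harvested 24 h after dosing.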

Read-out in assay [16]: Matrix Metallopeptidase 1 (MMP1), MMP1 (gene 4312)
Description: BSK_hDFCGF_MMP1: BioMAP Diversity Plus: hDFCGF Assay for Matrix Metallopeptidase 1 (MMP1) Biomarker Activity (AID 2283064). As to conditions: primary human foreskin fibroblasts; actives raise or lower the signal. Summed up: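 Primary human foreskin fibroblasts exposed to chemicals for 24 h; MMP1 measured by ELISA. Cytotoxicity tracked by SRB staining in parallel cultures; bidirectional fit relative to DMSO.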

Read-out in assay [17]: Vascular cell adhesion molecule 1 (VCAM1), VCAM1 (gene 7412)
Description: BSK_hDFCGF_VCAM1: BioMAP Diversity Plus: hDFCGF Assay for Vascular cell adhesion molecule 1 (VCAM1) Biomarker Activity (AID 2283065).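 As to AC50: VCAM-1 protein level quantified by ELISA after 24 h chemical exposure.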 As to conditions: primary human foreskin fibroblasts; actives raise or lower the signal. Summed up: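 Measured after 24 h chemical treatment of primary human skin fibroblasts, VCAM-1 was detected by ELISA and concentration-response analysed in both directions versus DMSO vehicle.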

Read-out in assay [18]: Plasminogen activator inhibitor-1 (PAI1), SERPINE1 (gene 5054)
Nature of the assay: BSK_hDFCGF_PAI1: BioMAP Diversity Plus: hDFCGF Assay for Plasminogen activator inhibitor-1 (PAI1) Biomarker Activity (AID 2283066). As to conditions: primary human foreskin fibroblasts; actives raise or lower the signal. Summed up:
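Human foreskin fibroblast primary cells, 24 h chemical exposure; PAI-1 measured by ELISA. Bidirectional fitting relative to DMSO; parallel cultures stained with SRB for total protein to flag overt cytotoxicity.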

Read-out in assay [19]: Intercellular Adhesion Molecule 1 (ICAM1), ICAM1 (gene 3383)
Nature of the assay: BSK_KF3CT_ICAM1: BioMAP Diversity Plus: KF3CT Assay for Intercellular Adhesion Molecule 1 (ICAM1) Biomarker Activity (AID 2283067). The following applies: primary human keratinocytes with fibroblasts; actives raise or lower the signal. The gist of the method:
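Bidirectional curve fitting against a DMSO baseline was applied to ICAM-1 ELISA signal from primary human skin co-cultures harvested 24 h after treatment, with SRB staining of parallel wells for overt cytotoxicity.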

Read-out in assay [20]: Interferon-gamma inducible Protein 10 (IP10), CXCL10 (gene 3627)
Description: BSK_KF3CT_IP10: BioMAP Diversity Plus: KF3CT Assay for Interferon-gamma inducible Protein 10 (IP10) Biomarker Activity (AID 2283068). As to conditions: primary human keratinocytes with fibroblasts; actives raise or lower the signal. Summed up: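 Signal is secreted/surface IP-10 by ELISA in a human primary skin co-culture of keratinocytes and foreskin fibroblasts, taken 24 h post-dosing; DMSO served as negative control.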

Take `COc1cc(OC)nc(NC(=O)NS(=O)(=O)c2ncccc2C(=O)N(C)C)n1`: the outcome in assay [1], in [2], in assay [3], in assay [4], in [5] and in assay [6] was inactive. For the same molecule, the outcome in assay [7], in [8], in assay [9], in [10], in assay [11] and in [12] was inactive. Moreover, the result in assay [13], in assay [14], in assay [15], in assay [16], in [17] and in [18] was inactive. Further, the outcome in [19] and in assay [20] was inactive.

`NC(=O)O`: the result in [1], in [2], in assay [3], in assay [4], in assay [5] and in assay [6] was inactive. The result in [7], in assay [8], in assay [9], in assay [10], in assay [11] and in [12] was inactive. The outcome in [13], in assay [14], in assay [15], in [16], in [17] and in [18] was inactive. The result in assay [19] and in [20] was inactive.

`C(=NC1CCCCC1)=NC1CCCCC1`: the half-maximal activity concentration (AC50) was 35.7 µM (active) in assay [1]; 20 µM (active) in [2]; 34.5 µM (active) in assay [3]; 25.1 µM (active) in assay [4]; 11.7 µM (active) in assay [5]; 26.8 µM (active) in assay [6]. Further, the half-maximal activity concentration (AC50) was 20 µM (active) in [7]; 33.2 µM (active) in assay [8]; 32.4 µM (active) in [10]; 20 µM (active) in assay [11]; 20 µM (active) in assay [12]; 13.8 µM (active) in assay [13]. For the same molecule, the AC50 is 14.9 µM (active) in assay [14]; 26.8 µM (active) in assay [15]; 32.7 µM (active) in assay [16]; 10.7 µM (active) in [17]; 20 µM (active) in [18]; 20 µM (active) in [19]. For the same molecule, the half-maximal activity concentration (AC50) in [20] is 14.9 µM (active). Further, the result in assay [9] was inactive.

For the molecule `O=C(O)C(F)(F)C(F)(F)C(F)(F)C(F)(F)C(F)(F)C(F)(F)C(F)(F)C(F)(F)C(F)(F)C(F)(F)F`, the outcome in [1], in assay [2], in [3], in [4], in assay [6] and in assay [7] was inactive. Further, the outcome in assay [9] was inactive. Besides, the concentration at half-maximal activity (AC50) in assay [3] is 0.141 µM (active); in [5], 6.56 µM (active) and 4.76 µM (active) and 4.7 µM (active); in assay [8], 17.1 µM (active) and 5.73 µM (active) and 3.66 µM (active); in [9], 835 nM (active) and 906 nM (active); in [10], 13.1 µM (active) and 6.18 µM (active) and 6.3 µM (active); in [12] it was 10.8 µM (active) and 5.03 µM (active) and 4.97 µM (active). The AC50 in [13] was 9.04 µM (active) and 5.23 µM (active) and 5.22 µM (active); in assay [14], 9.33 µM (active) and 5.14 µM (active) and 5.31 µM (active); in assay [15] it was 11.5 µM (active) and 4.94 µM (active) and 5.08 µM (active); in [16], 6.98 µM (active) and 5.59 µM (active) and 6.54 µM (active); in [17] it was 11.7 µM (active) and 3.07 µM (active) and 4.25 µM (active); in assay [18], 10.7 µM (active) and 5.61 µM (active) and 5.09 µM (active). Moreover, the concentration at half-maximal activity (AC50) is 12.9 µM (active) and 5 µM (active) and 4.73 µM (active) in assay [19]; 6.91 µM (active) and 5.45 µM (active) and 5.25 µM (active) in [20].

With `Nc1ccc(-c2ccc(N)c(Cl)c2)cc1Cl`, the outcome in assay [1], in [2], in assay [3], in [5], in assay [6] and in assay [7] was inactive. The result in assay [8], in [9], in assay [10], in assay [12], in assay [13] and in assay [14] was inactive. Besides, the result in assay [15], in [16], in [17], in assay [18], in assay [19] and in [20] was inactive. For the same molecule, the figures for the AC50 in [4] and in assay [11] were 11.6 µM (active) and 0.922 µM (active), respectively.
